Test results as given in PubChem BioAssay (Tox21).
Results filed as inconclusive are left out. The source made the active and inactive calls. Unless noted, the call rests on the fitted dose curve; in most records, active means well fitted curve in the direction sought with a large enough effect in the repeat runs; inconclusive means weak or mixed curves; inactive means no such curve, though single readings can be large; an effect the other way counts as inactive or inconclusive.

Assays:
[1] = qHTS assay to test for compound auto fluorescence at 535 nm (green) in HEK293 cells (AID 720680)
[2] = qHTS assay to test for compound auto fluorescence at 460 nm (blue) in HEK293 cell free culture (AID 720681)
Summary of the method: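 Blue fluorescence (Ex 405/Em 460 nm, triamterene-equivalent) was read immediately after pin transfer of compound or DMSO into medium (DMEM, 10% FBS) without cells.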

[3] = qHTS assay to test for compound auto fluorescence at 535 nm (green) in HEK293 cell free culture (AID 720682)
Summary of the method: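 Measurement is a direct plate read of green fluorescence (485 nm in, 535 nm out) after compound addition to serum-supplemented DMEM lacking cells, with fluorescein used to express intensities.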

[4] = qHTS assay to test for compound auto fluorescence at 590 nm (red) in HEK293 cell free culture (AID 720683)
Summary of the method: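 Red-channel autofluorescence of compounds in culture medium (DMEM, 10% FBS), no cells, measured at 540/590 nm. Rose Bengal sodium is the reference fluorophore for equivalence.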

[5] = qHTS assay to test for compound auto fluorescence at 590 nm (red) in HepG2 cell free culture (AID 720684)
Summary of the method: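 Steps: dispense MEM/10% FBS medium, no cells; pin compound or DMSO vehicle; read red channel, Ex/Em 540/590 nm. Output given as Rose Bengal sodium equivalents.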

[6] = qHTS assay to test for compound auto fluorescence at 460 nm (blue) in HepG2 cell free culture (AID 720685)
Summary of the method: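 Compound (23 nL) or DMSO pinned into cell-free MEM with 10% FBS; blue fluorescence read at 405/460 nm excitation/emission, expressed as auto-fluorescence equivalency to triamterene.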

[7] = qHTS assay to test for compound auto fluorescence at 535 nm (green) in HepG2 cell free culture (AID 720686)
[8] = qHTS assay to test for compound auto fluorescence at 460 nm (blue) in HepG2 cells (AID 720687)
Summary of the method: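 Blue-channel autofluorescence (Ex/Em 405/460 nm, triamterene-equivalent) was measured after 1 hr compound exposure at 37 C, 5% CO2. Cells were HepG2, plated overnight at 37 C in MEM plus 10% FBS.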

[9] = molecular target: Glucocorticoid receptor (Homo sapiens) (UniProt P04150); assay: qHTS assay to identify small molecule agonists of the glucocorticoid receptor (GR) signaling pathway (AID 720691; active means well fitted activation curve with a large enough effect in the signal ratio in the repeat runs, not every such curve was filed as active; the % refers to the signal ratio)
Glucocorticoid receptor (Homo sapiens), sequence (P04150 whole entry, looked up): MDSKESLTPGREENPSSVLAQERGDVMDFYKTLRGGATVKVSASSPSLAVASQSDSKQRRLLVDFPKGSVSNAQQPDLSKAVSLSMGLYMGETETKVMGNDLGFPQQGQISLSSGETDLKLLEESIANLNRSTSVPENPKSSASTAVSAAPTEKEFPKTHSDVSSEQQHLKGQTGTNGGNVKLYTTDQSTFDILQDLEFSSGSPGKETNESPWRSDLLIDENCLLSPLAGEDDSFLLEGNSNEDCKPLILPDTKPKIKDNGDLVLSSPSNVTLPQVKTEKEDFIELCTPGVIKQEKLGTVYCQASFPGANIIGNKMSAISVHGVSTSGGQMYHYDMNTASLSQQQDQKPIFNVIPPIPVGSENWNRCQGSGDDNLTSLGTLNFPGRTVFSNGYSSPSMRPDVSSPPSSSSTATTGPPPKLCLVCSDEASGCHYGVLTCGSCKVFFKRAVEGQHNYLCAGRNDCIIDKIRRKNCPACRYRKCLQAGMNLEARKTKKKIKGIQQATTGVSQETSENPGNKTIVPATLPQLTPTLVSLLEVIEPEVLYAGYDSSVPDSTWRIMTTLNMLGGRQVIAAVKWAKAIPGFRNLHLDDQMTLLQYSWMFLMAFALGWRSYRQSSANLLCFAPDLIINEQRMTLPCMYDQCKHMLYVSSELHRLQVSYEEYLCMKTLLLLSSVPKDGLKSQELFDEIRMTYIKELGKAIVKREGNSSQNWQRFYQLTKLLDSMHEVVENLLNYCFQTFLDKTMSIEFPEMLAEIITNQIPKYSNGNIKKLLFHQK
Summary of the method: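 GR-bla HeLa cells (beta-lactamase reporter under glucocorticoid response element) were plated 4 h at 37 C/5% CO2, given compounds in DMSO, and incubated 18 h at 37 C. LiveBLAzer B/G FRET substrate was added for 2 h at room temperature, then fluorescence intensity read.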

[10] = molecular target: Glucocorticoid receptor (Homo sapiens) (UniProt P04150); assay: qHTS assay to identify small molecule antagonists of the glucocorticoid receptor (GR) signaling pathway (AID 720692; active means well fitted inhibition curve with a large enough effect in the signal ratio in the repeat runs, not every such curve was filed as active; the % refers to the signal ratio)
Summary of the method: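 GR-bla HeLa cells (beta-lactamase reporter under glucocorticoid response element) were pre-plated 4 h at 37 C, treated with compounds plus 5 nM dexamethasone (final) for 18 h, then read by LiveBLAzer B/G FRET fluorescence after 2 h.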

[11] = qHTS assay to identify small molecule antagonists of the glucocorticoid receptor (GR) signaling pathway - cell viability counter screen (AID 720693); further: nearly all actives have a fitted effect of over 55% in size
[12] = qHTS assay for identifying genotoxic compounds that show differential cytotoxicity against isogenic chicken DT40 cell lines with known DNA damage response pathways - wild type cell line (AID 743012); further: nearly all actives have a fitted effect of over 60% in size; further: potency means the concentration at half of the fitted maximal effect
Summary of the method: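 Parental DNA repair-proficient DT40 cells, 300 per well, were pre-incubated ~0.5 h at 37 C/5% CO2, pin-dosed with compounds in DMSO, then incubated 40 h. Viability was read as CellTiter-Glo luminescence after 30 min at room temperature.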

[13] = qHTS assay for identifying genotoxic compounds that show differential cytotoxicity against isogenic chicken DT40 cell lines with known DNA damage response pathways - Rev3 mutant cell line (AID 743014); further: nearly all actives have a fitted effect of over 55% in size; further: potency means the concentration at half of the fitted maximal effect
[14] = qHTS assay to identify small molecule antagonists of the androgen receptor (AR) signaling pathway using the MDA cell line - cell viability counter screen (AID 743041; further: nearly all actives have a fitted effect of over 45% in size)
Summary of the method: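 Cells were plated at 3,000 per well and left 5 h. Compounds in DMSO were then pinned in, followed by R1881. After 16 h at 37C, CellTiter-Fluor fluorescence gave viability.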

[15] = qHTS assay for identifying genotoxic compounds that show differential cytotoxicity against isogenic chicken DT40 cell lines with known DNA damage response pathways - Rad54/Ku70 mutant cell line (AID 743015); further: nearly all actives have a fitted effect of over 60% in size; further: potency means the concentration at half of the fitted maximal effect
[16] = qHTS assay to identify small molecule antagonists of the androgen receptor (AR) signaling pathway - cell viability counter screen (AID 743033; further: nearly all actives have a fitted effect of over 45% in size)
[17] = molecular target: Androgen receptor (Homo sapiens) (UniProt P10275); assay: qHTS assay to identify small molecule antagonists of the androgen receptor (AR) signaling pathway (AID 743035; active means well fitted inhibition curve with a large enough effect in the signal ratio in the repeat runs, not every such curve was filed as active; the % refers to the signal ratio)
Androgen receptor (Homo sapiens), sequence (P10275 whole entry, looked up): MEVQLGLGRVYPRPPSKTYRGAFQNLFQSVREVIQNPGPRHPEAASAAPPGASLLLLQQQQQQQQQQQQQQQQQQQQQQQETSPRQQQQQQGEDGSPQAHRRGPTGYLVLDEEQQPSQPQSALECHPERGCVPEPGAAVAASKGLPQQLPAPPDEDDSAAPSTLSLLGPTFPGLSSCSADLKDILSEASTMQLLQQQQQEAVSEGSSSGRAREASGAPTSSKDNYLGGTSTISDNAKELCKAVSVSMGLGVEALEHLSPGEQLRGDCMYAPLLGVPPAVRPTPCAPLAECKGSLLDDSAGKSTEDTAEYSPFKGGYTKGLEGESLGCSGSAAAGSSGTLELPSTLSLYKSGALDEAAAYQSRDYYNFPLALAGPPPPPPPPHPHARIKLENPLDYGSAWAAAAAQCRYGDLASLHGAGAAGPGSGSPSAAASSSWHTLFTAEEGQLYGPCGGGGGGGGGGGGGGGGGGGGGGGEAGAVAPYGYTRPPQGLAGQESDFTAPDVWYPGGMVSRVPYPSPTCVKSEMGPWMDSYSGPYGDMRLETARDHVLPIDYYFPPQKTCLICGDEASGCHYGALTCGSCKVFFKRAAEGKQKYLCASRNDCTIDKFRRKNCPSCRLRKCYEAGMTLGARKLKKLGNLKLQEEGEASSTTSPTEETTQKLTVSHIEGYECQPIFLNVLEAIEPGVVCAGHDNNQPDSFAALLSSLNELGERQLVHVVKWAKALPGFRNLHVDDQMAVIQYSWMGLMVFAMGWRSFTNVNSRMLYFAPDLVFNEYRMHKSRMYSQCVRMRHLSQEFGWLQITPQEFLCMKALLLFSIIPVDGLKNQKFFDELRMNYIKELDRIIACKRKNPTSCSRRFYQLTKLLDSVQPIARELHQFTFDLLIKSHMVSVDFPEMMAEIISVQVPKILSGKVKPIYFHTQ
Summary of the method: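 HEK293 cells stably carrying a UAS-driven beta-lactamase reporter (AR-UAS-bla GripTite) were plated for 4 h at 37C, then given compound and the agonist R1881 and incubated 16 h. Reporter activity was read by LiveBLAzer B/G FRET fluorescence after 2 h at room temperature.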

[18] = molecular target: Androgen receptor (Homo sapiens) (UniProt P10275); assay: qHTS assay to identify small molecule agonists of the androgen receptor (AR) signaling pathway (AID 743036; active means well fitted activation curve with a large enough effect in the signal ratio in the repeat runs, with a control signal flat, not every such curve was filed as active; the % refers to the signal ratio)
Summary of the method: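 Beta-lactamase under UAS control, stably integrated in HEK293 GripTite cells, reports receptor activation. After 16 h compound treatment, cells received FRET substrate for 2 h at room temperature before fluorescence reading.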

[19] = molecular target: Androgen receptor (Homo sapiens) (UniProt P10275); assay: qHTS assay to identify small molecule agonists of the androgen receptor (AR) signaling pathway using the MDA cell line (AID 743040; further: nearly all actives have a fitted effect of over 20% in size)
Summary of the method: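 Cells plated, 5 h at 37C/0% CO2; compound or DMSO pinned; 16 h at 37C; ONE-Glo added; luminescence measured after 30 min at room temperature. Reporter line: MDA-kb2 with MMTV-luciferase responsive to AR and GR.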

[20] = molecular target: Androgen receptor (Homo sapiens) (UniProt P10275); assay: qHTS assay to identify small molecule antagonists of the androgen receptor (AR) signaling pathway using the MDA cell line (AID 743042; further: nearly all actives have a fitted effect of over 55% in size)
Summary of the method: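 Antagonist mode: compounds plus R1881 agonist added to MDA-kb2 AR-luc cells, incubated 16 h at 37C. Luciferase reporter luminescence quantified, with multiplexed CellTiter-Fluor readout for cell viability.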
On the % scale 0 is the no-effect control and ±100 the full control effect.

ClCCCl
inactive: outcome [1] | outcome [2] | outcome [3] | outcome [4] | outcome [5] | outcome [6] | outcome [7] | outcome [8] | Potency [9] | outcome [10] | outcome [11] | Potency [12] | Potency [13] | Potency [14]

Cc1cc(NC(=O)C2=C(O)c3ccccc3S(=O)(=O)N2C)no1
inactive: outcome [1] | outcome [2] | outcome [3] | outcome [4] | outcome [5] | outcome [6] | outcome [7] | outcome [8] | Potency [9] | outcome [10] | outcome [11] | Potency [12] | Potency [13] | Potency [15] | Potency [16] | Potency [14]

CCCCNC1CC(C)(C)NC(C)(C)C1
active: Potency [13] 48.6 µM
inactive: outcome [1] | outcome [2] | outcome [3] | outcome [4] | outcome [5] | outcome [6] | outcome [7] | outcome [8] | Potency [9] | outcome [10] | outcome [11] | Potency [12] | Potency [16] | Potency [14]

CCCCNc1ccc(C(=O)OCCN(C)C)cc1
inactive: fluorescence, % of fluorescein [1] -0.108% [at 18.6 µM] | fluorescence, % of fluorescent control [2] 0.0181% [at 18.6 µM] | activity change [3] -0.0203% [at 18.6 µM] | fluorescence, % of fluorescent control [4] -0.282% [at 18.6 µM] | fluorescence, % of Rose Bengal [5] 0.315% [at 18.6 µM] | fluorescence, % of fluorescent control [6] 0.0923% [at 18.6 µM] | fluorescence, % of fluorescein control [7] -0.0132% [at 18.6 µM] | fluorescence, % of fluorescent control [8] 0.0537% [at 18.6 µM] | Potency [9] | outcome [10] | outcome [11] | Potency [16] | Potency [14]
active: Potency [12] 5.07 µM | Potency [13] 2.85 µM | Potency [15] 5.07 µM

Cc1ccccc1OCC(O)CO (stereo not drawn)
inactive: outcome [1] | outcome [2] | outcome [3] | outcome [4] | outcome [5] | outcome [6] | outcome [7] | outcome [8] | Potency [9] | outcome [10] | outcome [11] | Potency [12] | Potency [13] | Potency [14]

CC(=O)Nc1ccc(S(=O)(=O)Nc2ccc([N+](=O)[O-])cc2)cc1
inactive: outcome [1] | outcome [2] | outcome [3] | outcome [4] | outcome [5] | outcome [6] | outcome [7] | outcome [8] | Potency [9] | outcome [10] | outcome [11] | Potency [12] | Potency [13] | Potency [15] | Potency [14]

O=C(CS(=O)Cc1ccco1)NC/C=C\COc1cc(CN2CCCCC2)ccn1 (stereo not drawn)
inactive: outcome [1] | outcome [2] | outcome [3] | outcome [4] | outcome [5] | outcome [6] | outcome [7] | outcome [8] | Potency [9] | outcome [10] | outcome [11] | Potency [12] | Potency [13] | Potency [14]

COCCOCCOCCOCCOCCO
inactive: outcome [1] | outcome [2] | outcome [3] | outcome [4] | outcome [5] | outcome [6] | outcome [7] | outcome [8] | Potency [9] | outcome [10] | outcome [11] | Potency [12] | Potency [13] | Potency [15] | Potency [14]

OCCCCC(O)CO (stereo not drawn)
inactive: outcome [1] | outcome [2] | outcome [3] | outcome [4] | outcome [5] | outcome [6] | outcome [7] | outcome [8] | Potency [9] | outcome [10] | outcome [11] | Potency [12] | Potency [13] | Potency [15] | Potency [16] | Potency [14]

O=C(O)c1ccc(Cl)cc1Cl
inactive: outcome [1] | outcome [2] | outcome [3] | outcome [4] | outcome [5] | outcome [6] | outcome [7] | outcome [8] | Potency [9] | outcome [10] | outcome [11] | Potency [12] | Potency [13] | Potency [15] | Potency [16] | Potency [14]

COc1cc(NS(=O)(=O)c2ccc(N)cc2)nc(OC)n1
inactive: fluorescence, % of fluorescein [1] 0.0037% [at 18.6 µM] | fluorescence, % of fluorescent control [2] 0.0589% [at 18.6 µM] | activity change [3] -0.0247% [at 18.6 µM] | fluorescence, % of fluorescent control [4] 0.0115% [at 18.6 µM] | fluorescence, % of Rose Bengal [5] 0.441% [at 18.6 µM] | fluorescence, % of fluorescent control [6] -0.0655% [at 18.6 µM] | fluorescence, % of fluorescein control [7] -0.0376% [at 18.6 µM] | fluorescence, % of fluorescent control [8] 0.0701% [at 18.6 µM] | Potency [9] | outcome [10] | outcome [11] | Potency [12] | Potency [13] | Potency [16] | Potency [17] | outcome [18] | outcome [19] | Potency [14] | Potency [20]

CCCCCCCCCC(C)=O
inactive: outcome [1] | outcome [2] | outcome [3] | outcome [4] | outcome [5] | outcome [6] | outcome [7] | outcome [8] | Potency [9] | outcome [10] | outcome [11] | Potency [12] | Potency [13] | Potency [16] | Potency [17] | outcome [18] | outcome [19] | Potency [14] | Potency [20]

C=CCCCCCCCCCCCC
inactive: outcome [1] | outcome [2] | outcome [3] | outcome [4] | outcome [5] | outcome [6] | outcome [7] | outcome [8] | Potency [9] | outcome [10] | outcome [11] | Potency [12] | Potency [13] | Potency [15] | Potency [16] | Potency [17] | outcome [19] | Potency [14] | Potency [20]

CN(C)c1ccc(C=O)cc1
inactive: outcome [1] | outcome [2] | outcome [3] | outcome [4] | outcome [5] | outcome [6] | outcome [7] | outcome [8] | Potency [9] | outcome [10] | outcome [11] | Potency [12] | Potency [13] | Potency [15] | Potency [16] | Potency [14]

C[C@H](CCC(=O)O)[C@H]1CC[C@H]2[C@@H]3C(=O)C[C@@H]4CC(=O)CC[C@]4(C)[C@H]3CC(=O)[C@]12C
inactive: outcome [1] | outcome [2] | outcome [3] | outcome [4] | outcome [5] | outcome [6] | outcome [7] | outcome [8] | Potency [9] | outcome [10] | outcome [11] | Potency [12] | Potency [13] | Potency [16]
